Screening data: PubChem, National Center for Advancing Translational Sciences (NCATS)
Most compounds without a hit are left out; they make up all but 21% or so of the library.
VP16 counter – inhibits Gal4-VP16 luciferase reporter, ROR gamma counter-screen; Drosophila S2 Gal4-VP16 UAS-luciferase, luminescence, 20 h; Potency, µM (highest dose often 53.6 µM), for the others: at the highest dose activity, negative = inhibition, actives largely listed as inhibitors; actives 3.5% (n = 310,000);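 also: Gal4-VP16 expression switched on by copper sulfate through the metallothionein promoter; potency is read from the fitted curve at half-maximal effect; nearly all actives have a fitted effect of over 50% in size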
DT40 TDP1 no CPT – qHTS for Inhibitors of human tyrosyl-DNA phosphodiesterase 1 (TDP1): qHTS in cells in absence of CPT. DT40 Tdp1-/- hTDP1 cells, no CPT, ATP luminescence, 48 h. actives 15% (n = 420,000). Potency, µM (top dose mostly 46.2 µM), for inactives: at the highest dose activity change, negative = growth inhibition, usual class: inhibitors; also: potency is read from the fitted curve at half-maximal effect; nearly all actives have a fitted effect of over 55% in size
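Seeded 400 DT40-hTDP1 cells/well (vehicle DMSO, no 20 nM CPT); pinned compounds; ≥48 hr at 37 °C; CellTiter-Glo luminescence as viability measure.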
TDP1 cell CPT – growth inhibition of DT40 Tdp1-/-;hTDP1 cells with camptothecin (screen for TDP1 inhibitors); chicken DT40 Tdp1-/-;hTDP1 cells + 20 nM CPT, ATP luminescence, 48 h; Potency, µM (titrated, usually from 46.2 µM), without a hit: top-dose activity change, negative = growth inhibition, usual class: inhibitors; actives 12% (n = 420,000); AID 686979; also: potency is read from the fitted curve at half-maximal effect; nearly all actives have a fitted effect of over 55% in size
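Cell growth measured by CellTiter-Glo luminescence after a minimum 48 h, 37 C compound exposure with 20 nM CPT in Tdp1-knockout DT40 cells stably expressing hTDP1, seeded 400/well; qHTS titration format.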
ELG1 repair inh – blocks ELG1-dependent DNA repair in HEK293T cells | actives 2.3% (n = 330,000) | HEK293T ELG1-luciferase reporter, luminescence, 16 h; DNA damage induced by 5-fluorouridine | Potency, µM (series often up to 46.1 µM), for the others: top-dose activity change, negative = inhibition, usual class: inhibitors; also: potency is read from the fitted curve at half-maximal effect; nearly all actives have a fitted effect of over 55% in size
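Quantitative HTS, concentration-response format. 2,000 cells/well co-treated with 5-fluorouridine and compound, 16 hr in 5% CO2 at 37 °C; ONE-Glo luminescence read after 30 min.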
IL-1B inflam inh – blocks inflammasome-driven IL-1 beta release. THP-1 LPS/ATP IL-1B secretion, AlphaLISA, 16 h; hits give low values. activity change, % at 57.5 µM. actives 4.7% (n = 360,000); in the data active = activity change below about -50%; inconclusive = mostly about -30% to -49%
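Secreted IL-1B measured by AlphaLISA bead assay after 16 h compound exposure of THP-1 cells; compounds (final up to 57.5 uM) added 1 h before LPS (250 ng/mL) and ATP (1.25 mM) stimulation; lower signal means less secretion.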
RORgamma inh – inhibitors of mouse ROR gamma transcriptional activity | actives 5.4% (n = 310,000) | Potency, µM (highest dose often 53.6 µM), for inactives: at the highest dose activity change, negative = inhibition, actives largely listed as inhibitors | Drosophila S2 Gal4-RORgamma UAS-luciferase reporter, 20 h; also: potency is read from the fitted curve at half-maximal effect; nearly all actives have a fitted effect of over 60% in size
Target sequence (P51450 whole entry, looked up, the tested form may be a part): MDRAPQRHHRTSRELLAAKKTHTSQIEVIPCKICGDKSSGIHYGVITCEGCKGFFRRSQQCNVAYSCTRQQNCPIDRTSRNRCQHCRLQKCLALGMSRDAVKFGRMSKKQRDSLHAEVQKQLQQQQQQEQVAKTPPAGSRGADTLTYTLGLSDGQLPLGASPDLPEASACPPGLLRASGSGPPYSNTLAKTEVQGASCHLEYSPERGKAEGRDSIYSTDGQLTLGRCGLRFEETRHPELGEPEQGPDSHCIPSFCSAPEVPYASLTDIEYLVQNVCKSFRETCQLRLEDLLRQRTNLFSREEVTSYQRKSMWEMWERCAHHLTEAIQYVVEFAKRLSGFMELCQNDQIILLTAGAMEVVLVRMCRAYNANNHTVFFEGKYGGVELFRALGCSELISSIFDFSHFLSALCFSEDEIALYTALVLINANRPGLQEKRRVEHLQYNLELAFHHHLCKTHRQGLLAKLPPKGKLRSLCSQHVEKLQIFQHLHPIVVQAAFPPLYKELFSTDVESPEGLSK
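Luminescence from a UAS-regulated Photinus luciferase reporter in stably transfected Drosophila Schneider cells is measured; decreased signal marks ROR gamma inhibition. Fusion expression is induced by 700 uM copper sulfate for 20 hr.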
* = called active by the depositor; i = inactive; ? = inconclusive; . = not tested or not shown; [ ] = remark or other dose. Unless noted, calls follow the shape of the dose curve; as a rule, active = well fitted curve in the direction sought with a large enough effect; inconclusive = small, poorly fitted or top-dose-only effect, or another doubt; inactive = no such curve, though single readings can be large; an effect the other way counts as inactive or inconclusive. % is scaled to controls: 0 for no effect and ±100 for the full control effect.

SMILES	VP16 counter	DT40 TDP1 no CPT	TDP1 cell CPT	ELG1 repair inh	IL-1B inflam inh	RORgamma inh
Cc1cc(CNC(=O)[C@@H]2C[C@H]2[C@@H](NP(=O)(c2ccccc2)c2ccccc2)c2ccccc2)nn1C	0%	.	.	.	.	1%
COc1ccc(C2=NN3C(C2)c2ccccc2OC32C(=O)N(C)c3ccccc32)cc1 (stereo unspecified)	-11%[0.365 µM]	21µM*	?	?	-5	-13%
O=C1CCCc2cc3c(cc21)CCCC3	.	-24%	-18%	.	-12	.
C[C@@H]1/C=C\CC(=O)OC[C@H](C)C(=O)N2CCC[C@@H]2C(=O)OC1	10%[10 µM]	.	.	.	.	-25%[10 µM]
COc1cc2c(cc1OC)C(COc1ccccc1OC)N(C(=O)CC(C)C)CC2 (stereo unspecified)	.	18µM*	?	.	.	.
Cc1cccc(NC(=S)N2CCCN(c3ncccc3[N+](=O)[O-])CC2)c1	25%	-19%	-8%	0%	-1	?
CN1CCc2c(sc3nc(SCC(=O)NCc4ccco4)n(-c4ccccc4)c(=O)c23)C1	-9%	?	?	?	-6	28%
COc1ccc(-c2ccc(OC)c([C@H]3[C@H]4C=CC[C@@H](C)[C@@H]4C(=O)N3Cc3ccccc3)c2)cc1	-8%	15µM*	15µM*	-3%	41	-15%
CC(=O)c1cccc(NC(=O)Nc2ccc3c(c2)CCC3)c1	7.9µM*	-13%	-18%	?	-1	7.1µM*
COc1cc2c(cc1OC)CN(C1CCCN(Cc3cc(Cl)ccc3O)C1)CC2 (stereo unspecified)	-6%	?	16µM*	-17%	0	3%
CN(c1ccc(OCC(=O)Nc2ccccc2C(=O)O)cc1)S(=O)(=O)c1ccc(Cl)cc1	.	-28%	-20%	18%	3	.
CN(C)C(=O)c1cccc(-c2cnc3c(NC=O)cc(-c4ccc(N(C)C)cc4)cn23)c1	.	?	18µM*	.	0	.
COc1ccc(C(=O)NCc2nnc(SCC(=O)Nc3ccc(C)cc3)n2-c2ccccc2)cc1	.	-24%	?	.	.	.
CC(=O)N1CCOc2ccc(S(=O)(=O)N(C)c3cccc(C)c3)cc21	7%	?	-20%	3%	32	-19%
CC(=O)NNC(=S)Nc1cc(S(=O)(=O)N(C)C)ccc1C	2%	?	-2%	-5%	10	-8%
COc1ccc(C(=O)NC(=S)Nc2ccc3[nH]c(=O)[nH]c3c2)c(OC)c1	10%	18%	-15%	?	-19	-6%
O=C(C[C@H]1C[C@H](C(=O)N2CCOCC2)[C@@]2(CCC3CCCC3)c3[nH]c4ccc(Cl)cc4c3CCN2C1=O)NCCCn1ccnc1	.	?	?	8%	-59*	.
CCc1nc2ccc(C(=O)NCCN3CCNC3=O)cn2c1N(C)CCC(C)C	.	?	-15%	.	-8	.
CC(C)=N/N=C1/NC(=O)C(CC(=O)Nc2cc(Cl)ccc2C)S1 (stereo unspecified)	?	-8%	1%	-6%	8	11µM*
C=CCn1c(SCC(=O)Nc2cc(C)on2)nc2c([nH]c3ccccc32)c1=O	11µM*	-19%	?	19%	i	?
Cc1cc(C)c(NC(=O)C2C(=O)Nc3ccccc3C(=O)N2C(C)(C)C)c(C)c1 (stereo unspecified)	.	0%	5%	.	13	.
COc1ccc(NC(=O)c2nc(S(C)(=O)=O)ncc2N(Cc2ccc(C)cc2)Cc2ccco2)cc1Cl	.	18µM*	?	.	.	.
CCN(c1ccccc1)S(=O)(=O)c1ccc(Cl)c(C(=O)N2CCCC2)c1	.	15µM*	?	13%	32	.
COC(=O)CNC(c1ccccc1)c1cc(Cl)ccc1NC(=O)c1cccc(Cl)c1 (stereo unspecified)	-1%	?	?	?	9	0%
O=C(c1ccccc1[N+](=O)[O-])N1N=C(c2ccccc2)CC1(O)C(F)(F)F (stereo unspecified)	-22%	?	5%	-9%	9	?
SMILES	VP16 counter	DT40 TDP1 no CPT	TDP1 cell CPT	ELG1 repair inh	IL-1B inflam inh	RORgamma inh
CCN(CC)C(=O)[C@H]1C[C@H](CC(=O)NCCc2ccccn2)C(=O)N2CCc3c([nH]c4ccc(Cl)cc34)[C@]12C	.	21µM*	?	-20%	-19	.
COc1cccc(C(C)(O)c2nc(-c3cccc(C#N)c3)cs2)c1 (stereo unspecified)	.	13µM*	18µM*	.	-24	.
Cc1ccc(NC(=O)Cn2c(=O)ccc3cc(S(=O)(=O)N4CCC(C)CC4)ccc32)cc1Cl	.	6.5µM*	12µM*	.	.	.
N#C/C(=C\c1ccc(O)c(O)c1)C(=O)N1CCc2ccccc21	.	21µM*	?	-4%	8	.
Cc1ccccc1CCN(C(=O)Cn1nnc2ccccc21)C(C(=O)NC(C)(C)C)c1ccsc1 (stereo unspecified)	-4%[0.365 µM]	26µM*	18µM*	?	3	?
CCCC(=O)n1nc(-c2ccco2)nc1SCc1ccccc1	?	?	3.7µM*	?	0	19%
COc1ccc(C2CC(c3ccccc3)=NN2C(=O)CN2N=NC3C(=O)N(c4cccc(F)c4)C(=O)C32)cc1 (stereo unspecified)	-3%	?	-26%	-1%	-6	3%[10 µM]
COc1ccc(N2CCN(C(=O)CCc3nnc4n(C)c(=O)c5sccc5n34)CC2)cc1	.	0%	-2%	.	.	.
CC1CCc2c(sc(NC(=O)c3c([N+](=O)[O-])cnn3C)c2C(N)=O)C1 (stereo unspecified)	2%	?	-20%	3%	-7	-4%
COc1ccc(-c2cc(=O)oc3cc(OC(C)C(=O)NCCCn4ccnc4)ccc23)cc1 (stereo unspecified)	-10%	21µM*	18µM*	-22%	51	7%
CC(C)NS(=O)(=O)c1ccc(NC(=O)C(C)Oc2ccc(C(=O)c3ccccc3)cc2)cc1 (stereo unspecified)	7.1µM*	18µM*	23µM*	?	10	?
Cn1c(=O)c2c(SCCN3CCOCC3)nc(C3CCCC3)nc2n(C)c1=O	-8%	21µM*	16µM*	1%	30	-15%
COc1ccc(C(C)(O)c2nc(-c3ccccc3)cs2)cc1 (stereo unspecified)	.	13µM*	18µM*	.	37	.
CCCS(=O)(=O)c1c(S(=O)(=O)CCC)c2c(N)cccn2c1C(=O)c1ccc(Br)cc1	-2%	?	16µM*	?	-17	29%
Cc1ccccc1C(=O)N[C@H](C(=O)OCC(=O)NC1CC1)C(C)C	.	29%	-14%	10%	32	.
c1ccc2c3c([nH]c2c1)CCCC3	.	?	-2%	.	.	.
